Screening results (PubChem)
Only some compounds are listed: those with a hit (about 2.4% of all), similar ones and a draw of the others.
D2 ag-1: human D2 receptor agonism in beta-arrestin assay. DiscoveRx PathHunter D2 beta-arrestin, luminescence, 90 min; 100% = 57 uM dopamine signal. activation, % (concentration not given with the values). 0.084% of 360,000 active; in the data active means activation above about 40%; inconclusive means between about 15% and that limit
Target sequence (P14416 whole entry, looked up): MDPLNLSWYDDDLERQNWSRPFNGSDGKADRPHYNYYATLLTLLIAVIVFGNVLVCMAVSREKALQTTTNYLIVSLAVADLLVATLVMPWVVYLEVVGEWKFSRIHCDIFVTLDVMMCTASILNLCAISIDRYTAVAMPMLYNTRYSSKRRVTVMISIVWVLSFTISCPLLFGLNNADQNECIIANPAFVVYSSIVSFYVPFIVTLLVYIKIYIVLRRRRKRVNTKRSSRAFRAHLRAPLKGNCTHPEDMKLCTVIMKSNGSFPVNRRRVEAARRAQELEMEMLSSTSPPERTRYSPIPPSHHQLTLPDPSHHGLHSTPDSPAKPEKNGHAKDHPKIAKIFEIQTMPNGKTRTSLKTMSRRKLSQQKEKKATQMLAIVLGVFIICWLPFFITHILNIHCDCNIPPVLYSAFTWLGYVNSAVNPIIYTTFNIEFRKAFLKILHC
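Agonist mode: compounds alone added to overnight-plated D2 PathHunter cells for 90 min at 37 C, with 57 uM final dopamine (EC100) defining full response. Beta-arrestin recruitment detected by chemiluminescent reagent, read after 1 h at ambient temperature.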
D2 antagonist: D2 dopamine receptor (human) antagonism; P14416; HEK293 TREx D2 cells, calcium flux, dopamine EC80; inhibition, % at 10 µM; 2% of 340,000 active; AID 485344; in the data active means inhibition above about 30%; inactive means below that, where a call was filed
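Inhibition of EC80 dopamine-driven calcium flux, recorded kinetically, defines activity here; cells are a tetracycline-induced HEK293 T-REx line expressing force-coupled D2.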
D2 PAM-1: positive allosteric modulators of human D2 dopamine receptor; 0.34% of 340,000 active; potentiation, % at 10 µM; AID 485347; P14416; HEK293 T-REx D2, calcium flux, EC20 dopamine potentiation;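 active means potentiation over 3 SD above the plate norm, cut at about 30% in these data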
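Using a no-wash calcium dye in inducible, force-coupled HEK293 Trex cells expressing D2, we tracked fluorescence each second for 180 s after compound, then for 180 s after EC20 dopamine to detect augmented signalling.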
D2 ag-2: D2 dopamine receptor (human) agonism; P14416; HEK293 T-REx D2 cells, calcium flux agonist mode; activation, % at 2 µM; 0.53% of 340,000 active; AID 485358;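 active means activation over 3 SD above normal in the single-dose calcium agonist read, cut at about 30% in these data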
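HEK293 Trex D2 cells, tetracycline-induced, o/n 30 C 5% CO2; no-wash Ca dye, RT 30–90 min; 10-cycle baseline, 23 nl cpd added, kinetic Ca read 180 s; agonist hits = positive Ca response.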
D2 PAM-2: positive allosteric modulators of human D2 dopamine receptor | P14416 | DiscoveRx D2 beta-arrestin cells, luminescence, 90 min; 100% = 57 uM dopamine signal | potentiation, % (no concentration beside the values) | 0.23% of 360,000 active | AID 624464; in the data active means potentiation above about 50%; inconclusive means mostly about 30% to 49%
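D2 cells co-treated with compound plus 50 nM dopamine (EC20) for 90 min at 37 deg C to detect potentiation. Beta-arrestin recruitment was read as enzyme-fragment luminescence after 1 h at ambient temperature. Full response was set by 57 uM dopamine.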
D3 ag: activates human D3 dopamine receptor beta-arrestin recruitment; shares compounds with D2 ag-2; DiscoveRx D3 beta-arrestin cells, luminescence, 90 min; Potency, µM (series often up to 76.9 µM), most hits filed as activators; 4% of 2,300 active; AID 720506; further: nearly all actives have a fitted effect of over 70% in size
D2 ag-3: counter-screen for D3 agonists: human D2 dopamine receptor agonism; Potency, µM (titrated, usually from 76.9 µM), hits mostly activators; shares compounds with D2 ag-2; 5.9% of 2,300 active; DiscoveRx PathHunter D2 beta-arrestin, luminescence, 90 min; response scale: percent relative to full dopamine signal; further: nearly all actives have a fitted effect of over 70% in size
Large screens that a line does not name were inactive (follow-up assays come after a bar, where shown); ! = not confirmed by another sample. Unless noted, the call rests on the fitted dose curve; in most records, active means well fitted activation curve with a large enough effect; inconclusive means small, poorly fitted or top-dose-only effect; inactive means flat fitted curve, though single readings scatter.

CCN(c1ccccc1)S(=O)(=O)c1c(C)nc2scc(C)n2c1=O	none (no result: D2 ag-1, D2 antagonist, D2 PAM-2)
Cc1ccc(C)c(NC(=O)Cn2c(=O)n(CC3CCCO3)c(=O)c3ccccc32)c1 (stereo unspecified)	none (no result: D2 ag-1, D2 antagonist, D2 PAM-2)
COc1ccc(-n2c(SCC(=O)N3CCOCC3)nc(O)cc2=O)cc1	none (no result: D2 antagonist, D2 ag-2)
O=C(COc1ccc(Br)cc1)NNC(=O)c1ccc(-n2cncn2)c([N+](=O)[O-])c1	none | D3 ag inactive | D2 ag-3 inactive
O=C(Nc1ccccc1F)c1ccc(CN2CCN(c3ccccc3)CC2)cc1	D2 ag-1 inconclusive, D2 antagonist 80.9, D2 ag-2 85.1 | D3 ag inactive | D2 ag-3 17.8µM
O=C(c1ccco1)N1CCN(CC(O)COc2ccc(Br)cc2)CC1 (stereo unspecified)	D2 antagonist 77.2, D2 ag-2 76.2 | D3 ag inconclusive | D2 ag-3 inconclusive
CN(Cc1ccon1)C(=O)C1CCN(C2CCN(CCCc3ccccc3)CC2)CC1	D2 ag-2 49 | D3 ag inactive | D2 ag-3 inactive
CCC(C(=O)N1CCN(c2ccccc2F)CC1)n1nc(C)c2sc3ccccc3c2c1=O (stereo unspecified)	none (no result: D2 ag-1, D2 antagonist, D2 PAM-2)
Cc1ccc(-c2noc(-c3nnn(CC(=O)Nc4cccc(C(F)(F)F)c4)c3N)n2)cc1	none (no result: D2 ag-1, D2 antagonist, D2 PAM-2)
C=C(C)CSc1nc2sc3c(c2c(=O)n1-c1ccccc1)CCC(C)C3 (stereo unspecified)	none (no result: D2 ag-1, D2 antagonist, D2 PAM-2)
CC1CCCCN1C(=O)CSc1n[nH]c(-c2ccccc2Cl)n1 (stereo unspecified)	none (no result: D2 ag-1, D2 antagonist, D2 PAM-2)
CCOc1ccccc1N1CCN(Cc2cccc(OC)c2O)CC1	D2 antagonist 67.7, D2 ag-2 44.8 | D3 ag inactive | D2 ag-3 inactive
CN=c1scc(C)n1/N=C/c1ccc(O)c(O)c1O	D2 ag-1 52, D2 ag-2 40, D2 PAM-2 93 | D3 ag 40µM | D2 ag-3 inactive
N#C/C(=C/c1ccc(N2CCOCC2)o1)c1nc2ccccc2[nH]1	none | D3 ag inconclusive | D2 ag-3 inactive
Cc1ccc2c(c1)c1c(c(=O)n(-c3cccc(Cl)c3)c(=O)n1C)n2C	none (no result: D2 ag-1, D2 antagonist, D2 PAM-1, D2 PAM-2)
Cn1c2ccccc2c2cnn(CC(=O)NCCCN3CCN(c4ccccc4F)CC3)c(=O)c21	D2 antagonist 63.3, D2 ag-2 69.0! | D3 ag inactive | D2 ag-3 inactive
COCCSc1ccccc1C(=O)N1CCCC(C)C1 (stereo unspecified)	none
Cc1cccc(C)c1NC(=O)CN1CCN(C(=O)CN2C(=O)NC3(CCCCC3C)C2=O)CC1 (stereo unspecified)	D2 ag-2 40 | D3 ag inactive | D2 ag-3 inactive
O=C(OCc1cc(=O)n2nc(C3CC3)sc2n1)c1ccc(NC(=O)c2ccccc2Cl)cc1	none (no result: D2 ag-1, D2 antagonist, D2 PAM-2)
OC(CN1CCN(c2ccccn2)CC1)Cn1c2ccc(Cl)cc2c2cc(Cl)ccc21 (stereo unspecified)	none
O=C(C1CCCN(S(=O)(=O)c2cccc3cccnc23)C1)N1CCN(c2ccccc2F)CC1 (stereo unspecified)	D2 antagonist 37 | D3 ag inactive | D2 ag-3 inconclusive
Cc1cccc(NC(=O)c2nc[nH]c2C(=O)N[C@@H](C)c2ccccc2)c1	none | D3 ag inactive | D2 ag-3 inactive
CC(=O)c1ccc(N2CCN(C(=O)C3CCCN(S(=O)(=O)c4cnc[nH]4)C3)CC2)cc1 (stereo unspecified)	D2 antagonist 32 | D3 ag inactive | D2 ag-3 inactive
CN(CCOc1cccc2ccccc12)Cc1ccccc1	D2 ag-1 inconclusive (no result: D2 antagonist, D2 ag-2) | D3 ag inactive | D2 ag-3 inactive
O=C(CC(c1ccccc1)c1cc(Br)ccc1O)NCC1(c2ccccc2)CCCC1 (stereo unspecified)	none (no result: D2 ag-1, D2 antagonist, D2 PAM-2)
COc1ccccc1N1CCN(CCCCOc2ccc(C)cc2C)CC1	D2 antagonist 82, D2 ag-2 62 | D3 ag inactive | D2 ag-3 inactive
Cc1cc(NC(=O)CSCC(=O)Nc2cc(C(F)(F)F)ccc2N2CCOCC2)no1	none | D3 ag inactive | D2 ag-3 inactive
